Assay outcomes: PubChem BioAssay, Broad Institute
Only some compounds are listed: those with a hit (about 6.7% of all), similar ones and a draw of the others.
Pf Dd2 inh: blocks growth of Plasmodium falciparum Dd2 parasites; P. falciparum Dd2 growth, SYBR Green, 72 h; active compounds read low; activity change, % at 10 µM; 2.3% of 94,000 active; in the data active = activity change below about -80%; inconclusive = no clear call, values can overlap the other calls
C diff HTS: C. difficile growth inhibition. Clostridium difficile clinical isolate growth, OD600, 24 h; active compounds read low. growth activity, negative = inhibition, % at 16 µg/mL (by protocol). 0.25% of 86,000 active;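 active = mean growth activity at or below -80% and every replicate also at or below -80%; inconclusive = mean at or below -80% but some replicate above -80%; inactive = mean growth activity above -80%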;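 note: 0% = DMSO wells and -100% = levofloxacin 16 µg/mL wells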
T cruzi growth-1: T. cruzi proliferation inhibition; 5.9% of 77,000 active; inhibition, % at 8.34 µM; T. cruzi beta-gal in NIH3T3, GalScreen luminescence, 90 h; AID 624255;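 active = mean inhibition above about 93%, with at least 55% of replicates each passing it, limit read from the data, passing the limit was not always enough; inconclusive = only one of those two conditions holds; inactive = neither condition holds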
T cruzi growth-2: Trypanosoma cruzi proliferation inhibition. inhibition, % at 8.35 µM. 72% of 5,600 active. T. cruzi beta-gal in NIH3T3, GalScreen luminescence, 90 h. AID 651739. shares compounds with T cruzi growth-1;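 active = mean replicate inhibition above about 95% and at least 55% of replicates individually reaching it, limit read from the data; inconclusive = only one of the two criteria is met; inactive = neither criterion is met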
T cruzi growth-3: Trypanosoma cruzi proliferation inhibition. 21% of 5,600 active. shares compounds with T cruzi growth-1. T. cruzi beta-gal in NIH3T3, GalScreen luminescence, 90 h. inhibition, % at 2.09 µM;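 active = mean inhibition above about 95%, with at least 55% of replicates also reaching it, limit read from the data; inconclusive = meets just one of the two conditions; inactive = meets neither condition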;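 note: plate controls were neutral control median for no effect and positive control median for full effect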
3T3 cytotox: NIH/3T3 (mouse) viability loss. shares compounds with T cruzi growth-1. AID 651742. NIH/3T3 viability, CellTiter-Glo ATP luminescence, 90 h. 14% of 5,600 active. cytotoxicity (signal decrease), % at 8.35 µM;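 active = mean signal decrease across replicates above about 35% based on untreated-well scatter, with enough replicates individually passing, limit read from the data; inconclusive = no rule stated though some were filed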;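 note: 0% = median of neutral control wells and 100% = median of positive control wells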
NIH3T3 tox 2: kills mouse NIH/3T3 fibroblasts | shares compounds with T cruzi growth-1 | NIH/3T3 viability, CellTiter-Glo ATP luminescence, 90 h | inhibition, % at 24.9 µM | 56% of 5,600 active | AID 651744;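 active = mean loss of cell viability signal at or above a set limit, and enough replicates individually reaching it; inconclusive = meets only the mean limit or only the replicate share; inactive = meets neither condition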;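 note: 0% = median of neutral control wells and 100% = median of positive control wells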
Starred values were filed as active, the others as inactive; ? = inconclusive; · = no result given.

SMILES | Pf Dd2 inh | C diff HTS | T cruzi growth-1 | T cruzi growth-2 | T cruzi growth-3 | 3T3 cytotox | NIH3T3 tox 2
CCCNC(=O)[C@@H]1[C@@H](CO)[C@@H]2Cn3c(ccc(-c4cncnc4)c3=O)[C@H]1N2C(=O)Nc1ccccc1 | · | -9 | -47 | · | · | · | ·
CCCNC(=O)N(C)C[C@H]1Oc2cc(C#CCC(C)C)ccc2S(=O)(=O)N([C@@H](C)CO)C[C@@H]1C | -27 | -9 | 106* | 100* | 31 | 16 | 28*
C[C@@H]1CCCCO[C@H](CN(C)Cc2ccccc2)[C@H](C)CN([C@@H](C)CO)C(=O)c2cc(NC(=O)c3ccccc3)ccc2O1 | -47 | -3 | 54 | · | · | · | ·
C[C@@H]1CN([C@@H](C)CO)C(=O)CCCn2cc(nn2)CO[C@H]1CN(C)C(=O)C1CC1 | 8 | 1 | ? | 48 | 11 | 11 | 15
O=C(CN1CCOCC1)N1CCCCN2[C@H](CO)[C@@H](c3ccc(C#Cc4ccccc4F)cc3)[C@H]2C1 | -8 | 2 | 110* | 97* | -12 | 54* | 95*
CC(C)NC(=O)N(C)C[C@@H]1OCCCC[C@H](C)Oc2ccc(NC(=O)Nc3ccc(C(F)(F)F)cc3)cc2C(=O)N([C@@H](C)CO)C[C@@H]1C | -47 | -9 | ? | 109* | 78 | 12 | -1
C[C@@H]1CN([C@@H](C)CO)C(=O)Cc2cc(NC(=O)Cc3cn(C)c4ccccc34)ccc2O[C@H]1CN(C)CC1CCCCC1 | -63 | 2 | 18 | · | · | · | ·
COc1ccc(S(=O)(=O)Nc2ccc3c(c2)C(=O)N([C@H](C)CO)C[C@H](C)[C@H](CN(C)Cc2ccncc2)O3)cc1 | -2 | -2 | · | · | · | · | ·
C[C@H](CO)N1C[C@H](C)[C@@H](CN(C)Cc2ccccc2)Oc2ccc(NC(=O)c3ccncc3)cc2CC1=O | 8 | 0 | 68 | · | · | · | ·
O=C([C@H]1[C@H](CO)[C@H]2Cn3c(cccc3=O)[C@H]2N1Cc1ccccc1)N1CCCCC1 | 8 | -1 | 82 | · | · | · | ·
C[C@@H]1CCCCO[C@@H](CN(C)Cc2ccccc2)[C@H](C)CN([C@@H](C)CO)C(=O)c2cc(NC(=O)Nc3ccc(F)cc3)ccc2O1 | ? | 0 | ? | 103* | 44 | 10 | 105*
CCCC#Cc1cnc2c(c1)C(=O)N([C@@H](C)CO)C[C@H](C)[C@@H](CN(C)C(=O)CN1CCOCC1)O2 | 32 | -1 | 22 | · | · | · | ·
O=C(O)C[C@H]1C[C@H]2c3cc(NC(=O)NC4CCCCC4)ccc3O[C@H]2[C@@H](CO)O1 | 6 | 1 | -30 | · | · | · | ·
COc1ccc(C#Cc2ccc3c(c2)[C@@H]2[C@@H](CCN2C(=O)c2ccncc2)[C@@H](CO)N3)cc1 | -68 | -18 | 122* | 105* | 57 | -18 | 13
C[C@@H]1CCCCO[C@H](CN(C)C(=O)NC2CCCCC2)[C@@H](C)CN([C@H](C)CO)C(=O)c2cc(NC(=O)Nc3cccc4ccccc34)ccc2O1 | -35 | -5 | 104* | 109* | 30 | -21 | -15
C[C@H]1CCCCO[C@@H](CN(C)C(=O)Nc2ccc(C(F)(F)F)cc2)[C@@H](C)CN([C@@H](C)CO)C(=O)c2cc(NC(=O)Nc3ccc(F)cc3)ccc2O1 | 3 | -1 | 114* | 108* | 106* | -24 | -10
C[C@H](CO)N1C[C@H](C)[C@@H](CN(C)C)OCCCC[C@H](C)Oc2ccc(NS(=O)(=O)c3cccs3)cc2C1=O | 51 | 5 | 33 | · | · | · | ·
COCC(=O)N1CC2(CN(C(=O)NC(C)C)C2)c2c(n(C)c3cc(OC)ccc23)[C@@H]1CO | 37 | 2 | · | · | · | · | ·
O=C(C1CCOCC1)N1CC[C@@H]2[C@H](CO)Nc3ccc(-c4ccc(F)cc4)cc3[C@@H]21 | 14 | 13 | ? | 110* | 64 | -12 | 12
C[C@@H]1CN([C@H](C)CO)S(=O)(=O)c2ccc(C3=CCCCC3)cc2O[C@@H]1CN(C)C(=O)Cc1ccncc1 | -69 | -1 | 94 | · | · | · | ·
CCCC(=O)Nc1ccc2c(c1)C(=O)N(C)C[C@H](OC)[C@H](C)CN(C(=O)CC)[C@@H](C)CO2 | · | · | 3 | · | · | · | ·
C[C@@H]1CN([C@H](C)CO)S(=O)(=O)c2ccc(-c3ccncc3)cc2O[C@@H]1CN(C)Cc1ccccc1 | -31 | 1 | 88 | · | · | · | ·
CC=Cc1ccc2n(c1=O)C[C@@H]1[C@@H](CO)[C@H](C(=O)Nc3ccc(-c4ccccc4)cc3)[C@H]2N1C(C)=O (mixture of isomers) | 3 | -22 | · | · | · | · | ·
Cc1noc(C)c1S(=O)(=O)N(C)C[C@@H]1OCCCC[C@@H](C)Oc2ccc(NS(=O)(=O)c3ccc(F)cc3)cc2C(=O)N([C@H](C)CO)C[C@H]1C | -66 | -10 | ? | 44 | 57 | -19 | -19
C[C@@H]1CN([C@H](C)CO)C(=O)Cc2cc(NS(=O)(=O)c3ccc(Cl)cc3)ccc2O[C@H]1CN(C)C(=O)Nc1ccccc1 | 14 | -7 | -1 | · | · | · | ·
SMILES | Pf Dd2 inh | C diff HTS | T cruzi growth-1 | T cruzi growth-2 | T cruzi growth-3 | 3T3 cytotox | NIH3T3 tox 2
Cc1cccc(-c2ccc([C@H]3[C@H]4CN(C(=O)c5ccc6c(c5)OCO6)CCCCN4[C@H]3CO)cc2)c1 | -41 | -4 | 116* | 105* | 57 | 31 | 106*
C[C@@H]1CN([C@H](C)CO)C(=O)c2cc(-c3cncnc3)cnc2O[C@H]1CN(C)C(=O)CN1CCOCC1 | 21 | -2 | · | · | · | · | ·
C[C@H](CO)N1C[C@H](C)[C@@H](CN(C)Cc2ccc(C(F)(F)F)cc2)Oc2ccc(NC(=O)Cc3cn(C)c4ccccc34)cc2CC1=O | -21 | 10 | 87 | · | · | · | ·
C[C@@H]1CCCCO[C@H](CN(C)C(=O)Nc2ccc3c(c2)OCO3)[C@H](C)CN([C@@H](C)CO)C(=O)c2cc(NC(=O)Cc3ccccc3)ccc2O1 | -74 | 1 | ? | ? | 45 | -14 | -18
CO[C@@H](CN(C)S(=O)(=O)c1ccc(F)cc1)[C@@H](C)CN(Cc1ccccc1Cl)[C@H](C)CO | -39 | · | 107* | 72 | -5 | -3 | ?
C[C@H]1CN([C@@H](C)CO)S(=O)(=O)c2ccc(-c3cccc(C(=O)N(C)C)c3)cc2O[C@H]1CN(C)Cc1ccc2c(c1)OCO2 | -64 | -2 | · | · | · | · | ·
C/C=C/c1ccc2c(c1)O[C@H](CN(C)C(=O)Nc1cccc(F)c1)[C@H](C)CN([C@H](C)CO)S2(=O)=O | -18 | 6 | 105* | 99* | 78 | 21 | 39*
C[C@@H]1CCCCO[C@@H](CN(C)Cc2ccc3c(c2)OCO3)[C@H](C)CN([C@@H](C)CO)C(=O)c2cc(NS(=O)(=O)c3cccs3)ccc2O1 | -46 | -1 | 26 | · | · | · | ·
C[C@H](CO)N1C[C@H](C)[C@H](CN(C)S(=O)(=O)c2ccccc2)Oc2c(NC(=O)Nc3ccc4c(c3)OCO4)cccc2C1=O | 5 | -2 | 33 | · | · | · | ·
